# Active and inactive are the calls of the source. Calls come from the whole dose curve; as a rule, active = well fitted curve in the direction sought with a large enough effect; inactive = no such curve, though single readings can be large or run the other way.
# Biological target: Alpha-galactosidase A (Homo sapiens) (UniProt P06280)
# Test: Counterscreen for Glucocerebrosidase Inhibitors: qHTS Assay for Human alpha-Galactosidase at pH 4.5 (AID 992)
# Conditions: purified enzyme, fluorogenic substrate; series mostly up to 76.9 µM
# How it was run: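 Each compound is preincubated briefly with 2 nM enzyme before substrate addition (80 uM); plates then sit 20 min at ambient temperature, are quenched with 1M NaOH/1M glycine, and read fluorometrically.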
# Chain of Alpha-galactosidase A (Homo sapiens) (P06280 whole entry, looked up): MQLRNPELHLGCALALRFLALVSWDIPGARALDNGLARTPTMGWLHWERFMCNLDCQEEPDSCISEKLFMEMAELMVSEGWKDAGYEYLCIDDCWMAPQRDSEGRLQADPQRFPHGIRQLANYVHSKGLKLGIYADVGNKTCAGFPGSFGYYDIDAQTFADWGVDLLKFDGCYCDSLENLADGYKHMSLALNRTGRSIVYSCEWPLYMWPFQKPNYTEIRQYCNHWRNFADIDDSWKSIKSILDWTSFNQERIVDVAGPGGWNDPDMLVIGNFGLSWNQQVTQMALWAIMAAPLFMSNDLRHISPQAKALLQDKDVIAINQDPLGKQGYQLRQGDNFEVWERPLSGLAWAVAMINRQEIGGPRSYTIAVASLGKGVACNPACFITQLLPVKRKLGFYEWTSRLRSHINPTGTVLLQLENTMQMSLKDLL
row,SMILES,outcome
1,Cc1nc2sccn2c(=O)c1CCN1CCC(=C(c2ccc(F)cc2)c2ccc(F)cc2)CC1,inactive
2,CSc1ccc(C(=O)c2[nH]c(=O)[nH]c2C)cc1,inactive
3,CCn1nc(C(=O)O)c(=O)c2cc3c(cc21)OCO3,inactive
4,NCCCNCCSP(=O)(O)O,inactive
5,CCN(CC)CCNC(=O)c1ccc(NC(C)=O)cc1,inactive
6,OCCN1CCN(CCCN2c3ccccc3C=Cc3ccccc32)CC1,inactive
7,Cc1scc2c1N(C(=O)CN1CCN(C)CC1)c1ccccc1NC2=O,inactive
8,c1cnc(N2CCN(Cc3ccc4c(c3)OCO4)CC2)nc1,inactive
9,CCC(=O)c1ccc2c(c1)N(CCCN(C)C)c1ccccc1S2,inactive
10,CN(C)C(=O)Oc1cccc([N+](C)(C)C)c1,inactive
11,CCCN(CCC)CCc1cccc2c1CC(=O)N2,inactive
12,Brc1c(NC2=NCCN2)ccc2nccnc12,inactive
13,O=C(O)CN(CCOCCOCCN(CC(=O)O)CC(=O)O)CC(=O)O,inactive
14,O=C(O)CN(CCN(CC(=O)O)CC(=O)O)CCN(CC(=O)O)CC(=O)O,inactive
15,CC(=O)Oc1cc(C(C)C)c(OCCN(C)C)cc1C,inactive
16,C[C@]12CCC(=O)C=C1CC[C@@H]1[C@@H]2CC[C@@]2(C)[C@H]1CC[C@]2(O)C(=O)CO,inactive
17,CC1=NS(=O)(=O)c2cc(Cl)ccc2N1,inactive
18,O=C1CC2(CCCC2)CC(=O)N1CCCCN1CCN(c2ncccn2)CC1,inactive
19,CN(C)C(=O)Oc1ccc[n+](C)c1,inactive
20,NC(N)=NC(=O)Cc1c(Cl)cccc1Cl,inactive
21,CC1=C(C)C(=O)C(CCCCC#CCCCC#CCO)=C(C)C1=O,inactive

# — PubChem BioAssay (NCATS)
